Laboratory results from PubChem BioAssay (EPA / NIEHS).
Where “and” joins values, the source holds several entries; their conditions need not be identical. Identical values can stand only once. Results filed as inconclusive are left out. Calls of active or inactive are those of the source. How the source made its calls: active means hit-call score of the fitted dose curve at least 0.9, where 1 is the maximum; inconclusive means response in the unintended direction; inactive means score below 0.9.

Molecular target: Cellular tumor antigen p53 (Homo sapiens) (UniProt P04637)
Experiment: TOX21_p53_BLA_p4_ratio: Tox21 HCT-116 p53 Agonism Beta-lactamase Assay, Ratio, Phase 4 (AID 2283601)
Method in brief: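 HCT-116 p53 beta-lactamase reporter cells (4000/well) preincubated 5 h, then compound (217-fold dilution of DMSO stock) for 16 h at 37C. CCF4-AM substrate added 2 h at room temperature; 460/530 nm emission ratio fitted upward versus DMSO.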

Sequence of Cellular tumor antigen p53 (Homo sapiens) (P04637 whole entry, looked up): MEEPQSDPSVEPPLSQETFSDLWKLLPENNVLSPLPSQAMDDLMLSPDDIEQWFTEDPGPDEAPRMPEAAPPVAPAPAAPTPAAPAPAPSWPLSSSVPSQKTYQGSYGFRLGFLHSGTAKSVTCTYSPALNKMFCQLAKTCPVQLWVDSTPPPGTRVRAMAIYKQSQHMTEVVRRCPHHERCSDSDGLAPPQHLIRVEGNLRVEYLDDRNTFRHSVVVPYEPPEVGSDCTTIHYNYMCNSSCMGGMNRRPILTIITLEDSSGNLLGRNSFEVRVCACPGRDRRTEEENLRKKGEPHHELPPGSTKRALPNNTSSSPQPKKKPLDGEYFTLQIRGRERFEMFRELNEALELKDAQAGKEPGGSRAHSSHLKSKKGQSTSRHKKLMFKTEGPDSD

Row | SMILES | outcome | AC50
1 | IC(I)I | inactive | –
2 | c1ccc2[nH]cnc2c1 | inactive | –
3 | CCCCCCCCN1CCCC1=O | inactive | –
4 | CCCN(CCC)S(=O)(=O)c1ccc(C(=O)O)cc1 | inactive | –
5 | C[Si]1(C)O[Si](C)(C)O[Si](C)(C)O1 | inactive | –
6 | CCCSc1ccc2nc(NC(=O)OC)[nH]c2c1 | – | 339 nM (active) and 175 nM (active)
7 | CC(C)CCOC(=O)c1ccccc1 | inactive | –
8 | Nc1ccn([C@H]2CS[C@@H](CO)O2)c(=O)n1 | inactive | –
9 | O=[N+]([O-])c1cccc(Cl)c1 | inactive | –
10 | COS(=O)(=O)O | inactive | –
11 | Nc1ccc2c(O)cc(S(=O)(=O)O)cc2c1 | – | 46.1 µM (active) and 16 µM (active)
12 | Cc1c(C2(c3cc(Br)c(O)c(Br)c3C)OS(=O)(=O)c3ccccc32)cc(Br)c(O)c1Br | inactive | –
13 | C=C(C)CNCC | inactive | –
14 | CN1CCOCC1 | inactive | –
15 | C=CC(=O)OCCC#N | inactive | –
16 | ON=C1CCCCC1 | inactive | –
17 | OC[C@H]1O[C@@H](Oc2ccc(O)cc2)[C@H](O)[C@@H](O)[C@@H]1O | inactive | –
18 | CCCC[P+](CCCC)(CCCC)CCCC | inactive | –
19 | CCCC[O][Al]([O]CCCC)[O]CCCC | inactive | –
20 | c1ccc(CCc2ccccc2)cc1 | inactive | –

Row | SMILES | outcome | AC50
21 | O=C(Nc1ccc2c(c1)Cc1ccccc1-2)C(F)(F)F | inactive | –
22 | C[Si](C)(C)O[Si](C)(C)C | inactive | –
23 | CC(C)(C)c1ccc(C(=O)O)cc1 | inactive | –
24 | CCO/C=C1\N=C(c2ccccc2)OC1=O | inactive | –
25 | CS(C)=O | inactive | –
26 | CC/C=C\CCOC(=O)CC | inactive | –
27 | CCCCCCOC(=O)C(C)C | inactive | –
28 | COC(C)(C)CCCC(C)CC=O (centres undefined) | inactive | –
29 | OCc1ccc(Cl)cc1Cl | inactive | –
30 | C[C@H](CCC(=O)NCC(=O)O)[C@H]1CC[C@H]2[C@@H]3[C@H](O)C[C@@H]4C[C@H](O)CC[C@]4(C)[C@H]3C[C@H](O)[C@]12C | inactive | –
31 | O=C(O)c1cc(C(=O)O)cc([N+](=O)[O-])c1 | inactive | –
32 | NCC1CCCC(CN)C1 (centres undefined) | inactive | –
33 | CCCCCC(=O)CC | inactive | –
34 | CCCCCCCCCCCCN1CCCCCC1=O | inactive | –
35 | Cc1ncc[nH]1 | inactive | –
36 | O=C1OC(=O)c2c(Cl)c(Cl)c(Cl)c(Cl)c21 | inactive | –
37 | COCCOC(=O)c1ccccc1C(=O)OCCOC | inactive | –
38 | CCCCCc1ccco1 | inactive | –
39 | Cc1[nH]c(=O)c(C#N)cc1-c1ccncc1 | inactive | –
